From PubChem BioAssay (NCATS)
Records with an inconclusive call do not appear. The source made the active and inactive calls. The call rests on the fitted dose curve; in most records, active means well fitted cell-killing curve with a large enough effect; inconclusive means small, poorly fitted or top-dose-only effect, or effect the other way; inactive means no such curve, though single readings can be large or run the other way.

Assay: Quantitative High-Throughput drug screen in 47 multiple myeloma cell lines against the NCATS MIPE library collection: UTMC2_PLB cell viability assay (AID 1919868); further: nearly all actives have a fitted effect of over 55% in size
Details: CellTiter-Glo ATP luminescence, 48 h; viability (% of DMSO control): at 45.8 µM (top of the series)
From the text: PI: Beverly A. Mock Ph.D.
Laboratory of Cancer Biology and Genetics,
Center for Cancer Research, National Cancer Institute,
National Institute of Health, Bethesda, Maryland
Drug resistance and disease progression are common in multiple myeloma (MM) patients, underscoring the need for new therapeutic combinations. […] We hypothesized that effective combinations would reduce MYC expression and enhance p16 activity. […] These preclinical data identify potentially useful drug combinations for evaluation in drug-resistant MM and reveal potential mechanisms of combined drug sensitivity.
Described herein is the primary MIPE qHTS used to cherrypick compounds. Validated compounds were then further tested for potential synergistic activiy.
[1] Peat TJ, Gaikwad SM, Dubois W, Gyabaah-Kessie N, Zhang S, Gorjifard S, Phyo Z, Andres M, Hughitt VK, Simpson RM, Miller MA, Girvin AT, Taylor A, Williams D, D'Antonio N, Zhang Y, Rajagopalan A, Flietner E, Wilson K, Zhang X, Shinn P, Klumpp-Thomas C, McKnight C, Itkin Z, Chen L, Kazandijian D, Zhang J, Michalowski AM, Simmons JK, Keats J, Thomas CJ, Mock BA. Drug combinations identified by high-throughput screening promote cell cycle transition and upregulate Smad pathways in myeloma. Cancer Lett. 2023 Aug 1;568:216284. doi: 10.1016/j.canlet.2023.216284. Epub 2023 Jun 24. PMID: 37356470; PMCID: PMC10408729.
SEQUENCE No. (e.g., 1, 2, 3, etc.); […] (e.g., Cells, Incubation, Reagent, etc.); VALUE and DESCRIPTION.
1; Cells; 5 uL; white, solid bottom 1536-well Greiner assay plate.
2; Compounds; 23 nL; Kalypsis pin tool (Wako USA) equipped with a 1536-well pin head to transfer to the assay plates.
3; Incubation; 48 hours; 37C incubation.
4; Reagent;5uL; CellTiter Glo (Promega).
5; Detector; 425V; Luminescence; Viewlux PerkinElmer.
NOTES (numbers refer to Sequence numbers above)
1. The cell-based screening methods employed in this study were like those previously published. Briefly, the corresponding myeloma cell lines were screened in 1,536-well plates with 500 cells, 5-uL per well for inhibition of cell viability (assessed by measuring ATP levels with CellTiterGlo).
2. NCATS MIPE 4.0 library of approved and investigational drugs were added using the Kalypsis pin tool. Wells treated with DMSO only for 100% viability and media only for 0% viability were used as controls.
3. The assay plates were covered and incubated for 48 hours in a 37C, 5% CO2 incubator with controlled humidity.
4. After 48 hours, CellTilter-GloTM luminescent substrate mix (Promega) reagent was added to the assay plate and plates we incubated for 5 min at room temperature.
5. Signal was measured as median relative luminescence units on a ViewLux (PerkinElmer) multiplate reader.
[1] Heske CM, Davis MI, Baumgart JT, Wilson K, Gormally MV, Chen L, Zhang X, Ceribelli M, Duveau DY, Guha R, Ferrer M, Arnaldez FI, Ji J, Tran HL, Zhang Y, Mendoza A, Helman LJ, Thomas CJ. Matrix Screen Identifies Synergistic Combination of PARP Inhibitors and Nicotinamide Phosphoribosyltransferase (NAMPT) Inhibitors in Ewing Sarcoma. Clin Cancer Res. 2017 Dec 1;23(23):7301-7311. doi: 10.1158/1078-0432.CCR-17-1121. Epub 2017 Sep 12. PMID: 28899971; PMCID: PMC6636827.
Potency means the concentration at half of the fitted maximal effect.

Compound	Potency	viability (% of DMSO control)
COC1(CS(=O)c2ccccc2)CCN(CCc2c[nH]c3ccc(F)cc23)CC1 (stereo not given)	inactive	–
O=C1CC[C@@]2(O)[C@H]3Cc4ccc(O)c5c4[C@@]2(CCN3CC2CC2)[C@H]1O5	inactive	–
Cc1sc2c(c1C)C(c1ccc(Cl)cc1)=N[C@@H](CC(=O)OC(C)(C)C)c1nnc(C)n1-2	662 nM (active)	–
COc1ccc(C(=O)c2c(C)n(CCN3CCOCC3)c3ccccc23)cc1	inactive	–
C[C@@H]1O[C@@H](O[C@H]2C[C@@H](O)[C@]3(CO)[C@H]4[C@H](O)C[C@]5(C)[C@@H](C6=CC(=O)OC6)CC[C@]5(O)[C@@H]4CC[C@]3(O)C2)[C@H](O)[C@H](O)[C@H]1O	11.8 nM (active)	–
C=C(C)[C@H]1Cc2c(ccc3c2O[C@@H]2COc4cc(OC)c(OC)cc4[C@@H]2C3=O)O1	332 nM (active)	–
CN(C)CCN(C)CCc1ccc(Cl)c(Cl)c1	inactive	–
COc1ccc2c(c1OC)CN1CCc3cc4c(cc3C1C2)OCO4 (stereo not given)	2090 nM (active)	–
CN1CCN(C(=O)O[C@H]2c3nccnc3C(=O)N2c2ccc(Cl)cn2)CC1	–	181% (active)
COC[C@H]1OC(=O)c2coc3c2[C@@]1(C)C1=C(C3=O)C2CCC(=O)[C@@]2(C)C[C@H]1OC(C)=O (stereo not given in full)	264 nM (active)	–
N[C@@H](Cc1ccc(N(CCCl)CCCl)cc1)C(=O)O	935 nM (active)	–
COc1ccc(C(CN(C)C)C2(O)CCCCC2)cc1 (stereo not given)	inactive	–
C[C@@H]1[C@@H](C(=O)C[C@H]2O[C@@H]3O[C@]4(C)CC[C@@H]5[C@H](C)CC[C@@H]([C@H]2C)[C@@]35OO4)O[C@@H]2O[C@]3(C)CC[C@H]4[C@H](C)CC[C@@H]1[C@@]24OO3	166 nM (active)	–
CC(O)(CS(=O)(=O)c1ccc(F)cc1)C(=O)Nc1ccc(C#N)c(C(F)(F)F)c1 (stereo not given)	4180 nM (active)	–
C[C@@H]1[C@@H](CC(C[C@H]2O[C@@H]3O[C@]4(C)CC[C@@H]5[C@H](C)CC[C@@H]([C@H]2C)[C@@]35OO4)C[S+](=O)([O-])c2ccc(COC(=O)N(C)C)cc2)O[C@@H]2O[C@]3(C)CC[C@H]4[C@H](C)CC[C@@H]1[C@@]24OO3 (stereo not given in full)	187 nM (active)	–
